“And” between values parts separate entries of the source, which are not always exact repeats. Equal values may be shown once. This is part of a sample that, as a whole, favours compounds with a hit. Of some 83,000 tested, about 20% had one in any assay.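 Compound tested at a single concentration for 48 hours in 96-well plates; a percent growth value below 10 was scored as active.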 The source made the active and inactive calls.
system: MDA-MB-468 breast; experiment: NCI-60 one-dose screen, 48 h (100 = growth as untreated, 0 = no growth, -100 = all killed); conditions: 10 µM unless noted

SMILES | growth
Cc1ccc(Nc2cc(N)nc(N)n2)cc1Cl | 77.8% (inactive)
N=C(N=C(N)N)N1CCOCC1 | 100% (inactive) and 101% (inactive)
COc1ccc(Nc2nccc(Nc3ccc4[nH]ncc4c3)n2)cc1 | 44% (inactive)
CCN1C(=O)N(CC)C2C1NN=c1s/c(=C\c3ccc([N+](=O)[O-])cc3)c(=O)n12 (stereo not given) | 7.94% (active)
O=C(Nc1cccc(-n2cc(-c3ccncc3)c(-c3cc(O)cc(Cl)c3)n2)c1)c1ccc(N2CCOCC2)c(C(F)(F)F)c1 | 26% (inactive)
COc1cc(C(C)n2cc(-c3ccccc3)nn2)ccc1OC1CCCCC1 (stereo not given) | 8.89% (active)
COc1ccc(NC(=O)Nc2ccc(OCCCCCC(=O)NO)cc2)cc1 | 93.1% (inactive)
CCCn1cnc2c(c1=N)C(c1ccc(OC)cc1)c1sc3c(CC)cccc3c1O2 (stereo not given) | 39.4% (inactive)
O=C(O)/C=C/C=C/c1ccccc1 | 93.6% (inactive) and 112% (inactive)
CCN(CC)CCOC(=O)Nc1c(C(C)C)cccc1C(C)C | 97.3% (inactive)
COc1ccc(OC)c(-c2ccc(-c3ccccc3N)c3[nH]c4ccccc4c23)c1 | 72.1% (inactive)
O=C(COc1cc(O)c2c(=O)cc(-c3ccccc3)oc2c1)Nc1ccccc1 | 103% (inactive)
Cn1c(=O)c2c(nc(NC3=NS(=O)(=O)c4ccccc43)n2Cc2ccccc2)n(C)c1=O | 103% (inactive)
C=C1C(=O)O[C@H]2[C@H]1CC/C(COC(=O)OC/C1=C/CC[C@@]3(C)O[C@H]3[C@H]3OC(=O)[C@@H](CN(C)C)[C@@H]3CC1)=C\CC[C@@]1(C)O[C@@H]21 | -14% (active)
O=[N+]([O-])c1ccccc1C(O)Cc1ccc2ccccc2n1 (stereo not given) | 79.7% (inactive)
CN1CCN(CCOc2ccc(-c3cnc4c(-c5ccccc5F)cnn4c3)cc2)CC1 | 45.6% (inactive)
Cc1ccc2c(=O)cc(C(=O)Nc3sc4c(c3C(=O)NCc3cccnc3)CCCC4)oc2c1C | 109% (inactive)
OCCSc1ccc(Cl)cc1 | 106% (inactive)
O=C1NC(=O)C(c2ccccc2)O1 (stereo not given) | 106% (inactive)
CCCCCCN1C(=O)CN=C1Nc1ccc2cc3ccc(NC4=NCC(=O)N4CCCCCC)cc3nc2c1 | 3.94% (active)

SMILES | growth
COc1ccc(C2=NN(C(C)=O)C(c3c(C)nn(-c4ccccc4)c3N3CCOCC3)C2)cc1 (stereo not given) | 92.6% (inactive)
O=C(Nc1ccccc1)OCC1OCOC(COC(=O)Nc2ccccc2)C1OC(=O)Nc1ccccc1 (stereo not given) | -1.51% (active)
COc1cc2c(c(OC)c1OC)-c1ccc(SC)c(=O)cc1[C@@H](NC1OC(CO)C(O)C(O)C1O)CC2 (stereo not given in full) | 23.6% (inactive)
CN1CCN(Cc2ccc(NC(=O)c3cncc(C#Cc4nc(N)nc5[nH]ncc45)c3)cc2C(F)(F)F)CC1 | 35.1% (inactive)
O=C(Cn1cc(CN2C(=O)c3ccccc3S2(=O)=O)nn1)Nc1cccc(Cl)c1 | 101% (inactive)
C#CCN(C)Cc1ccccc1 | 96.1% (inactive) and 122% (inactive)
O=c1[nH]c(N2CCC(Cc3ccccc3)CC2)nc2sc3c(c12)CCCC3 | 104% (inactive)
COc1ccc(CCN2C(=O)CCC3=C2CCCC3=O)cc1OC | 105% (inactive)
CCCCNCC(=O)Nc1ccc(C(=O)OCC)cc1 | 103% (inactive)
Cc1ccc(-c2cnc3sc4ccc(Cl)cc4n23)cc1 | 103% (inactive)
CCOC(OCC)C(=O)c1ccccc1 | 102% (inactive)
CC(C)OC(=O)Nc1cc(F)ccc1F | 92.8% (inactive)
CC(=O)OC[C@]12CCC(C)(C)C[C@H]1[C@@]1(O)[C@H](O)C[C@@H]3[C@@]4(C)CCCNC(C)(C)[C@@H]4CC[C@@]3(C)[C@]1(C)CC2 | 115% (inactive)
Nc1ncc(-c2ccc3ncnc(N4CCc5cc(F)c(Cl)cc54)c3c2)cc1CO | -39.8% (active)
CC/C(=C(\CC)c1ccc(OCCN(CC)CC)cc1)c1ccc(OCCN(CC)CC)cc1 | 0.372% (active)
C=C(C)[C@@H]1CC[C@]2(C)[C@H](C(=O)C=C3[C@@H]4C[C@](C)(C(=O)N5CCN(C)CC5)CC[C@]4(C)CC[C@]32C)[C@@]1(C)CCC#N | -76.5% [100 µM] (active)
Cc1ccc(-c2cc3c(SCC(=O)Nc4cc(C(F)(F)F)ccc4Cl)nccn3n2)cc1 | -19.3% (active)
COc1cc(C(c2c[nH]c3ccccc23)N2CCCC2)ccc1OCc1ccccc1 (stereo not given) | 53.9% (inactive)
Cc1ccc(S(=O)(=O)NC(=O)NCCSSCCNC(=O)NS(=O)(=O)c2ccc(C)cc2)cc1 | 97.6% (inactive)
O=C(CCl)N(c1ccccc1)c1ccccc1 | 104% (inactive)

— PubChem BioAssay (NCI)
